# “And” between values parts separate entries of the source, which are not always exact repeats. Equal entries are not always repeated. Records with an inconclusive call do not appear. Entries that show only a call come without a potency. The source holds several records for some structures; these can differ, active in one and inactive in another. The source made the active and inactive calls. Unless noted, the call rests on the fitted dose curve; in most records, active means well fitted curve in the direction sought with a large enough effect; inconclusive means small, poorly fitted or top-dose-only effect, or another doubt; inactive means no such curve, though single readings can be large; an effect the other way counts as inactive or inconclusive.
# Experiments:
# [1] = biological target: Cytochrome P450 2C9 (Homo sapiens) (UniProt P11712); assay: qHTS Assay for Inhibitors and Substrates of Cytochrome P450 2C9 (AID 883); further: nearly all actives have a fitted effect of over 60% in size; further: potency means the concentration at half of the fitted maximal effect
# Procedure, shortened: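 Luminescent read-out of deoxyluciferin hydroxylation, normalized to 57uM sulphaphenazole (AC100). Reaction: 10nM enzyme, 100uM Luciferin-H (equal to KM), 25mM KPO4, 10 min compound preincubation, then 60 min with NADPH regeneration, both at 37C.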
# [2] = biological target: Cytochrome P450 2C19 (Homo sapiens) (UniProt P33261); assay: qHTS Assay for Inhibitors and Substrates of Cytochrome P450 2C19 (AID 899); further: nearly all actives have a fitted effect of over 60% in size; further: potency means the concentration at half of the fitted maximal effect
# Procedure, shortened: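 Luminescence readout of luciferin formed from 10uM Luciferin-H EGE (KM level) by 5 nM CYP2C19 in 50mM KPO4. 60 min NADPH-driven reaction at 37C after 10 min compound preincubation; data scaled to 57uM ketoconazole inhibition.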
# [3] = biological target: Cytochrome P450 3A4 (Homo sapiens) (UniProt P08684); assay: qHTS Assay for Inhibitors and Substrates of Cytochrome P450 3A4 (AID 884); further: series mostly up to about 57 µM; nearly all actives have a fitted effect of over 50% in size
# Procedure, shortened: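 20 nM human CYP3A4 with 25 uM Luciferin-PPXE (at KM) in 200 mM KPO4, preincubated 10 min with compound; NADPH regeneration started a 60 min RT reaction. Luciferin detected by luminescence, normalized to 57 uM ketoconazole as full inhibition.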
# [4] = qHTS Assay for Identification of Small Molecule Agonists for Hypoxia Response Element Signaling Pathway (AID 914; active means well fitted activation curve with a large enough effect in the signal ratio, with a control signal flat, not every such curve was filed as active; the % refers to the signal ratio); conditions: ME-180 (cervical carcinoma) HRE-bla reporter, beta-lactamase ratio, CoCl2, 17 h; stronger effect = higher value
# Procedure, shortened: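 HRE-bla ME-180 cells with beta-lactamase reporter under hypoxia response element, compounds with EC50 CoCl2 for 17 hours at 37 C. CCF4 substrate, 460nm/530nm emission ratio gave %Activity; AC50 from titration series.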
# [5] = biological target: Cytochrome P450 3A4 (Homo sapiens) (UniProt P08684); assay: qHTS Assay for Activators of Cytochrome P450 3A4 (AID 885); further: nearly all actives have a fitted effect of over 65% in size
# Procedure, shortened: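 20nM CYP3A4 + 25uM Luciferin-PPXE (=KM), 200mM KPO4; cpd 10 min RT; NADPH regen, 60 min RT; stop w/ detection buffer, 20 min; luminescence. Normalized to 57 uM ketoconazole.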
# [6] = biological target: Cytochrome P450 2D6 (Homo sapiens) (UniProt P10635); assay: qHTS Assay for Inhibitors and Substrates of Cytochrome P450 2D6 (AID 891);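 further: luciferin methyl ether substrate demethylated by CYP2D6 with NADPH regeneration; nearly all actives have a fitted effect of over 60% in size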
# Procedure, shortened: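 Human CYP2D6 (5 nM) with 30 uM Luciferin-ME EGE (at Km) in 100 mM KPO4, compound preincubated 10 min, then NADPH regeneration system for 60 min at room temperature. Luciferin read by luminescence; normalized to 1.43 uM quinidine.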
# Sequence of Cytochrome P450 2C19 (Homo sapiens) (P33261 whole entry, looked up): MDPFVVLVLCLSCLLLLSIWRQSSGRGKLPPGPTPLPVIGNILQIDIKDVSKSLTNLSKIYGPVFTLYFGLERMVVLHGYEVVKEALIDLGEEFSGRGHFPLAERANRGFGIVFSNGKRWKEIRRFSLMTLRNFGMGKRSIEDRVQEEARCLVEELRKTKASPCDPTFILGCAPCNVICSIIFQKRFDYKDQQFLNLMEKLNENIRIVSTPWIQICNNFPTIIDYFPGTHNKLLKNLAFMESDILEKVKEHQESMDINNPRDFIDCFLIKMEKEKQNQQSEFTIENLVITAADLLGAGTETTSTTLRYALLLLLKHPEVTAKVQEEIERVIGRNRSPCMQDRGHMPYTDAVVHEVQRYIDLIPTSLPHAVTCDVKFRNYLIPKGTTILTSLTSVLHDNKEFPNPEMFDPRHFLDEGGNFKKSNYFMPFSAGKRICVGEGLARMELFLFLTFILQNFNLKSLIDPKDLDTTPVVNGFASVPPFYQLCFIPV
# Sequence of Cytochrome P450 2D6 (Homo sapiens) (P10635 whole entry, looked up): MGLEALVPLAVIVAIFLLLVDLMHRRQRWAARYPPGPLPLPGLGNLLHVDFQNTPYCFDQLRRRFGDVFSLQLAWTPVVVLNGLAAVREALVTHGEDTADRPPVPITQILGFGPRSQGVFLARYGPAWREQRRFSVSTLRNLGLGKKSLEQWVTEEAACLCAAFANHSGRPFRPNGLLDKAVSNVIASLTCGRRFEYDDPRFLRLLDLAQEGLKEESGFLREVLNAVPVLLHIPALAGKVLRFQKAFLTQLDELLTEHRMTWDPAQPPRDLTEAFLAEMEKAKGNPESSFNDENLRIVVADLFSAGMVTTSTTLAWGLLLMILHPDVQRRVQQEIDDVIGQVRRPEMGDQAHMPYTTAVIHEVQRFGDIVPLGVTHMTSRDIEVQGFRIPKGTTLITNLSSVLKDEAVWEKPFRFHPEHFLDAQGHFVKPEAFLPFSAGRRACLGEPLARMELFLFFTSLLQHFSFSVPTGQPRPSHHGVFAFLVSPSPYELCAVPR
# Sequence of Cytochrome P450 2C9 (Homo sapiens) (P11712 whole entry, looked up): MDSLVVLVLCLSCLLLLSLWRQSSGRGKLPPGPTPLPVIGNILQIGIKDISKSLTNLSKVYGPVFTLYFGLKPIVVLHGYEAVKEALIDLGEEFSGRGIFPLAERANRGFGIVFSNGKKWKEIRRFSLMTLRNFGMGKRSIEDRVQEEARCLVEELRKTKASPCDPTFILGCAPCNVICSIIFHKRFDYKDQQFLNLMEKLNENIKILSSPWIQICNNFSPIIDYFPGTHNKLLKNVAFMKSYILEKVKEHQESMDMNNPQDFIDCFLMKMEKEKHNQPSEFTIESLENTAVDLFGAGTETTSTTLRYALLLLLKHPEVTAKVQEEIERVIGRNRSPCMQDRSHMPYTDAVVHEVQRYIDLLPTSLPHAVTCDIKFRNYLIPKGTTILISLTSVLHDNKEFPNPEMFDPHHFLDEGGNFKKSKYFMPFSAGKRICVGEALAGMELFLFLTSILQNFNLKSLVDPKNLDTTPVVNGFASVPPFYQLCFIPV
# Sequence of Cytochrome P450 3A4 (Homo sapiens) (P08684 whole entry, looked up): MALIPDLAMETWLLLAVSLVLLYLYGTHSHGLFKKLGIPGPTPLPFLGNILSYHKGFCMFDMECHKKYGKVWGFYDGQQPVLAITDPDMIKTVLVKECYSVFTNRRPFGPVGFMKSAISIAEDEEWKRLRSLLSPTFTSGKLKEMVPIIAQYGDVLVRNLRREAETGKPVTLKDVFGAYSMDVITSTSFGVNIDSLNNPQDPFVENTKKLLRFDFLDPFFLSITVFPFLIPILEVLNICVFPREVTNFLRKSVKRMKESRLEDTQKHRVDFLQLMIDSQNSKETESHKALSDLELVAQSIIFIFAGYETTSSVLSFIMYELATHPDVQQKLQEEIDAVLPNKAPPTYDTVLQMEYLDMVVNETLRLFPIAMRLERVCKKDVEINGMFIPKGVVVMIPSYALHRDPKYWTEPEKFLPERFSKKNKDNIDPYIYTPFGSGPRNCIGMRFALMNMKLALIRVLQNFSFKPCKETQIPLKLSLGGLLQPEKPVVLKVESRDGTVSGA
smiles,measurement,setting,value
COc1ccc(O[C@H]2C=C[C@@H](c3ccccc3)O[C@H]2COC(=O)N2CCCCC2)cc1,Potency,[1],2510 nM (active)
same,Potency,[2],501 nM (active)
COC(=O)c1ccc(C23CC4(C2)[C@H](CN(Cc2ccc(C(F)(F)F)cc2)[C@@H]4c2ccccc2)C3c2ccc(C(F)(F)F)cc2)cc1 (some centres not stated),Potency,[3],inactive
COC(=O)[C@@H]1CC[C@H](C)[C@@H](c2ccc(C)cc2)N1C(=O)c1ccc(/C=N\OC[C@@H](O)COCc2ccco2)cc1,Potency,[1],3980 nM (active)
same,activation,[4],9.82% (inactive)
CCC(=O)CC(NC(=O)OC)c1ccccc1 (configuration not stated),Potency,[1],inactive
same,"activity change, positive = activation",[5],-34.8% [at 11.4 µM] (inactive)
same,Potency,[2],inactive
COc1cccc(C2C(C)CCC3C(=O)N(C)C(C(C)C)C(=O)N32)c1 (configuration not stated),Potency,[1],inactive
same,"activity change, positive = activation",[5],-59.1% [at 11.4 µM] (inactive)
same,Potency,[2],inactive
OB(O)c1ccc(B(O)O)cc1,Potency,[3],inactive
OB(O)c1csc2ccccc12,Potency,[3],inactive
COc1ccc(OC2C=CC(c3ccccc3)OC2CO)c(C(C)=O)c1 (configuration not stated),Potency,[1],inactive
same,"activity change, positive = activation",[5],-57.7% [at 11.4 µM] (inactive)
same,Potency,[2],inactive
COC(=O)C1=C(C)N(Cc2ccccc2)[C@]23O[C@](C(=O)OC)(C(=O)N2C1c1ccccc1)C1C(=O)N(c2ccccc2)C(=O)C13 (some centres not stated),Potency,[1],inactive
same,"activity change, positive = activation",[5],-42.8% [at 11.4 µM] (inactive) and -32.3% [at 11.4 µM] (inactive)
same,Potency,[2],inactive
COC(=O)c1ccc(C23CC4(C2)[C@H](CN(Cc2ccc(-c5ccccc5)cc2)[C@@H]4c2ccccc2)C3c2ccc(Cl)nc2)cc1 (some centres not stated),Potency,[3],inactive
COC(=O)[C@@H]1CC[C@H](C)[C@@H](c2ccc(C)cc2)N1C(=O)c1ccc(/C=N\OC[C@@H](O)[C@H]2O[C@H]3OC(C)(C)O[C@H]3[C@@H]2O)cc1,Potency,[1],2510 nM (active)
same,"activity change, positive = activation",[5],-58.3% [at 11.4 µM] (inactive)
same,Potency,[2],631 nM (active)
CC1CCC2C(=O)OC(CN=[N+]=[N-])CN2C1c1ccc(Br)cc1 (configuration not stated),Potency,[1],inactive and 1 µM (active)
same,Potency,[6],inactive
C#CCCCO/N=C1/[C@H]2O[C@@H]2[C@@H](O)[C@H]2[C@H]1CCn1c(=O)n(Cc3cc4c(cc3Cl)OCO4)c(=O)n12,Potency,[1],inactive
same,Potency,[2],inactive
CC12C=C(/C=C/c3ccccc3)C(C)(C1)C(c1ccccc1)CC2=O (configuration not stated),Potency,[1],inactive
same,"activity change, positive = activation",[5],-52.8% [at 11.4 µM] (inactive)
same,Potency,[2],794 nM (active)
O=C1CCC[C@@H](C(C(=O)OCc2ccccc2)C(=O)OCc2ccccc2)C1,Potency,[1],3160 nM (active)
same,"activity change, positive = activation",[5],-39.2% [at 11.4 µM] (inactive)
same,activation,[4],-22.4% (inactive)
C[C@@H](c1ccccc1)N1C(=O)[C@H]2[C@@H]3[C@H](O)[C@H](O)CC(=O)[C@H]3CC[C@H]2C1=O,Potency,[1],inactive
same,activation,[4],-2.53% (inactive) and -2.06% (inactive)
CC1Cc2c(-c3ccccc3)nc3c(c2CO1)CN(CCOc1ccccc1)CC3 (configuration not stated),Potency,[1],inactive
same,"activity change, positive = activation",[5],-39% [at 11.4 µM] (inactive)
same,Potency,[2],inactive
Cn1c(=O)c(C(=O)COC(=O)c2cc(C3CC3)nc3ccccc23)c(N)n(Cc2ccccc2)c1=O,Potency,[3],inactive
COC(c1ccccc1Br)C(C)/C=C/CCO (configuration not stated),Potency,[1],inactive
same,"activity change, positive = activation",[5],-47.9% [at 11.4 µM] (inactive)
same,Potency,[6],inactive
same,Potency,[2],1580 nM (active)
O=C1OC(C2=CCCCC2)=NC12CC2,Potency,[1],inactive
same,"activity change, positive = activation",[5],-40.2% [at 11.4 µM] (inactive)
same,Potency,[2],inactive
CC(C)=CCC/C(C)=C/C=C/C1=CC2(C)CC1(C)C(/C=C(\C)CCC=C(C)C)CC2=O (configuration not stated),Potency,[1],inactive
same,Potency,[6],inactive
same,Potency,[2],inactive
CCC1=C2CC[C@H]3C(=O)N(C)C(=O)[C@H]3[C@H]2[C@@]2(C)C(=NCC(=O)OC)OC(=O)N2C1=O,Potency,[3],inactive
COc1ccc(OC2C(O)COC2/C=C/C#Cc2ccccc2)cc1 (configuration not stated),Potency,[1],inactive
same,"activity change, positive = activation",[5],-57.7% [at 11.4 µM] (inactive)
same,Potency,[6],inactive
same,Potency,[2],inactive
CC(C)CCN1CCc2nc(-c3ccccc3)c3c(c2C1)COC(C)C3 (configuration not stated),Potency,[1],inactive
same,"activity change, positive = activation",[5],-56% [at 11.4 µM] (inactive)
same,Potency,[6],inactive
same,Potency,[2],inactive
OCC1OC(c2ccc3c(c2)OCO3)C=CC1Oc1ccc(C2CCCC2)cc1 (configuration not stated),Potency,[1],inactive
same,"activity change, positive = activation",[5],-50.7% [at 11.4 µM] (inactive)
same,Potency,[2],inactive
O=C(O)c1cc(-c2ccco2)nc2ccccc12,Potency,[3],inactive

# From PubChem BioAssay (NCATS)
